MITF TRPM1 inh = inhibitors of MITF-dependent TRPM1 promoter reporter, primary screen, cell-based, SK-MEL-5, single point, luciferase | SK-MEL-5 TRPM1 promoter luciferase, 24 h | inhibition, % at 12.5 µM | hit rate 0.83% among 330,000;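 active = mean inhibition across replicates of 60% or more, whatever share of single replicates reaches that level; inconclusive = some that reach 60%, reason not given; inactive = mean inhibition across replicates below 60%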
NSD2 inh = NSD2 histone methyltransferase inhibitors, primary screen, biochemical, AlphaScreen, single concentration, set 2; NSD2 peptide methylation, 120 min; hit rate 0.54% among 310,000; AID 743445, 2014; inhibition, % at 12.5 µM; in the data active = inhibition above about 50%
Target sequence (O96028 whole entry, looked up): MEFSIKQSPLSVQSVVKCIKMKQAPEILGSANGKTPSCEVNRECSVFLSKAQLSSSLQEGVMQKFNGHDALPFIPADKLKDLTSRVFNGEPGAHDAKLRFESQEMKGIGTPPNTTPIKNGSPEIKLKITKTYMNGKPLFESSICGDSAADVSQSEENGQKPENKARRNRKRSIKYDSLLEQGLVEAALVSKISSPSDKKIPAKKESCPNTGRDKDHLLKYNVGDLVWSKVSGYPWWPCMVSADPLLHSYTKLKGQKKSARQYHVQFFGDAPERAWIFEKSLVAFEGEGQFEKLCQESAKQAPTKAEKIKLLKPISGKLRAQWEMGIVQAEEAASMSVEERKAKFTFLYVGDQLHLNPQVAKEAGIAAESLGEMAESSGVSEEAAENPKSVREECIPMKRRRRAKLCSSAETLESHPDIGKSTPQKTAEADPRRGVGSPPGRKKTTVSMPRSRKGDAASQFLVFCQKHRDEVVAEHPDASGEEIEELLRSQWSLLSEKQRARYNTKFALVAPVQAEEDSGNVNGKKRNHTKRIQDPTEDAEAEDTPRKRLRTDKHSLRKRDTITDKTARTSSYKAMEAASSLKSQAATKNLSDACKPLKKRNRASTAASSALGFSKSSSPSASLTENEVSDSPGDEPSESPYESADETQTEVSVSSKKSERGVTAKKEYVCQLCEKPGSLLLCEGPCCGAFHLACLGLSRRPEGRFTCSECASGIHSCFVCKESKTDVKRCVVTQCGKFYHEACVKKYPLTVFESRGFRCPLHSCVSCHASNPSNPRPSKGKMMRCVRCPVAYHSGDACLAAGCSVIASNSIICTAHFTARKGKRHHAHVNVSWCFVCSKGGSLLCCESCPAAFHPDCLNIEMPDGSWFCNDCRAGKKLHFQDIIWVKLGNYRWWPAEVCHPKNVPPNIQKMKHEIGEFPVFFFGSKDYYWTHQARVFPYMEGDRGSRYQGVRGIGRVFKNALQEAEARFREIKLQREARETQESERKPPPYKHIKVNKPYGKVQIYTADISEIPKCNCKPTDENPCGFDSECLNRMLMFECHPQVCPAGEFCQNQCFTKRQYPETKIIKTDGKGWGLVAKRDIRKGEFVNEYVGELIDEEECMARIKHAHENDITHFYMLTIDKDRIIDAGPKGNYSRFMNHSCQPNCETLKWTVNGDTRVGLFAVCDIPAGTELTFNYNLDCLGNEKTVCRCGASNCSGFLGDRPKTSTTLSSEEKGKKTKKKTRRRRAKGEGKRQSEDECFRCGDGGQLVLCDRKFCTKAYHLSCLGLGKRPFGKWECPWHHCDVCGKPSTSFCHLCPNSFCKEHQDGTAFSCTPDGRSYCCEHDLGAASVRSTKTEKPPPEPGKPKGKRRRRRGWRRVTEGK
PfHsp90 set2 = growth inhibition of PfHsp90-expressing yeast, primary screen, antimalarial PfHsp90 inhibitor project, S. cerevisiae, BacTiter-Glo luminescence, single point, set 2; inhibition, % at 9.4 µM; BacTiter-Glo ATP, 48 h; yeast lacking PDR1 and PDR3 efflux regulators; hit rate 0.32% among 310,000;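 active = every replicate shows inhibition above about 80%, whatever the replicate mean, limit read from the data; inconclusive = mean inhibition reaches the set limit but some replicate falls short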;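 also: 0% = DMSO neutral controls and 100% = 20 µM radicicol positive controls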
MITF act = activators of MITF-driven TRPM1 promoter reporter, primary screen, cell-based, SK-MEL-5, luciferase, single point. hit rate 0.75% among 300,000. SK-MEL-5 TRPM1-promoter luciferase, 24 h; % of positive control, neutral wells = 0. activation, % at 12.5 µM. AID 588334, 2011;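 active = mean activation of at least 80% with every replicate also reaching 80%; inconclusive = mean reaches 80% but some replicate falls short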;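 also: 0% = neutral control wells and 100% = parthenolide positive control wells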
N-glyco inh = increase of ERlucT glycosylation luciferase signal, primary screen, N-linked glycosylation inhibitor project, D54 ERlucT cells, luminescence, set 2; D54 ERlucT glycosylation luciferase reporter, 24 h; percent of 100 nM tunicamycin response; reporter increase, % at 12.5 µM; hit rate 0.23% among 360,000; AID 588692, 2011;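 active = mean luciferase reporter signal, scaled so untreated is 0 and the glycosylation-blocking control 100, at or above a set limit in every replicate; inconclusive = mean reaches the limit but not every replicate does; inactive = mean below the limit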;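 also: luciferase carries N-glycosylation sites so blocking glycosylation raises the light; 0% = median of neutral control wells and 100% = median of 100 nM tunicamycin wells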
Wnt act = Wnt/beta-catenin pathway activators, primary screen, cell-based, plate reader, single point | Wnt/beta-catenin reporter cell assay, activator | activation, % at 9.35 µM | hit rate 1.2% among 300,000; in the data active = activation above about 30%, passing the limit was not always enough; inconclusive = no clear call, values can overlap the other calls;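 also: 0% = neutral control wells and 100% = positive control wells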
Active calls of the source: *; ? = inconclusive; · = not tested or not shown. Hits are enriched below; roughly 2.9% of the tested compounds scored in any of these assays.

SMILES	MITF TRPM1 inh	NSD2 inh	PfHsp90 set2	MITF act	N-glyco inh	Wnt act
CCc1ccc(NC(=S)/N=C(\N)Nc2nc(C)c3cc(CC)ccc3n2)cc1	17.2	1.2	2.2	-12.6	-1.5	-6.2
Clc1ccc(-c2cnn3c(-c4ccncc4)ccnc23)cc1	-12.9	2.6	-4.7	14.6	-12.1	63.8*
Cc1ccc2[nH]c(-c3cccc(F)c3)cc(=O)c2c1	6.8	·	-1.1	-9.6	18.7	-14.9
Cc1cc(C)c2c(C)[nH]nc2n1	·	19.6	·	·	1.0	19.8
Cc1cccc(NC(=O)CNC(=O)CSc2ncccn2)c1C	1.6	-1.5	1.4	0.6	-1.2	-0.7
Cc1ccc(OCCn2cnc3ccccc3c2=O)c([N+](=O)[O-])c1	-61.9	4.4	-8.1	61.2	2.2	40.9*
CCOC(=O)c1c(C)[nH]c(N=Nc2ccc(OC)cc2)c1C	-108.2	6.1	1.1	129.0*	-6.8	53.7*
CCCCc1ccc(-c2nc(N)n[nH]2)cc1	-64.3	0.1	-52.2	57.0	-3.5	34.7*
Cc1ccc(S(=O)(=O)Nc2ccc3c(c2)n(C)c(=O)n3C)cc1	6.2	-0.4	-5.7	-6.3	64.7*	13.4
O=C(OCC(=O)c1cccc2ccccc12)c1ccc(CO)cc1	-129.8	0.6	3.5	136.7*	-2.0	9.4
Cc1ccccc1NC(=O)c1cccc2nc3ccccc3nc12	65.7*	1.5	1.9	-64.9	4.5	-1.1
Cn1nnc(NC(=S)NC(=O)c2ccc(-c3ccc(Br)cc3)o2)n1	-14.4	1.1	4.4	23.4	2.3	48.6*
CC(C)(C)C(=O)NC(=S)Nc1ccc(C(F)(F)F)cc1	-14.3	-0.1	16.9	18.1	0.8	43.1*
O=C(COC(=O)c1ccc(Cl)cc1O)NCCN1C(=O)CSC1=O	-0.6	-1.9	10.7	-3.9	2.2	0.6
CC1(C)CC(NC(=O)c2ccc(Cl)c(S(=O)(=O)N(Cc3ccccc3)c3ccccc3)c2)CC(C)(C)N1	91.7*	6.7	-19.0	-91.2	-4.0	-20.8
CCN1CCN(Cc2ccc(NC(=O)c3cc(NC(=O)c4cncc(-c5ccc(C#N)cc5)c4)cc(OC)c3)cc2C(F)(F)F)CC1	96.9*	·	-8.5	-95.5	-22.0	-14.4
COc1cccc(N=Nc2ccc3cccnc3c2O)c1	43.4	4.2	103.9*	-38.7	-12.4	-2.6
O=C(c1ccco1)n1nc(-c2ccco2)nc1SCc1ccccc1	-29.2	-0.9	·	36.7	0.6	22.1
Cc1nc(-c2ccc(O)c(O)c2)cs1	-4.7	4.8	8.2	4.7	-1.0	·
COc1cc(C(=O)NCCCNc2nc3cc(C)c(C)cc3cc2C#N)cc(OC)c1OC	-6.8	-2.1	4.3	0.2	2.6	0.0
CCN(CC)c1ccc(/C=C(\C#N)c2ccccn2)cc1	-24.5	·	6.8	29.5	-14.2	·
O=C1C(C2=NC(c3ccccn3)C3C(=O)N(c4ccc(Cl)cc4Cl)C(=O)C23)=C(O)c2ccccc21 (stereo unspecified)	89.9*	·	-36.6	-89.0	8.6	-4.5
O=C(O)Cn1cc(/C=C/[N+](=O)[O-])c2ccccc21	3.2	0.3	-9.7	3.6	1.8	1.0
COc1ccc(OC)c(Nc2nc(-c3c(C)nc4ncccn34)cs2)c1	16.0	1.6	-3.0	-9.8	41.9*	3.4
COc1cccc(/C=N/NC(=O)c2c(C)nc3ccc(Cl)cn23)c1O	70.5*	-3.2	5.2	-67.3	-10.9	2.3
SMILES	MITF TRPM1 inh	NSD2 inh	PfHsp90 set2	MITF act	N-glyco inh	Wnt act
O=C(CSc1nc2ccccc2nc1N1CCCC1)N1CCN(C(c2ccccc2)c2ccccc2)CC1	·	22.2	·	·	·	·
c1ccc(OCc2nnc(SCc3nc4ccccc4[nH]3)n2-c2ccccc2)cc1	·	-1.6	·	·	·	·
CCOC(=O)C1=CCC2C(=O)N(C)C(=O)C12 (stereo unspecified)	·	·	·	·	2.6	-0.7
Cc1cc(NCCN2CCOCC2)c2ccc3ccccc3c2n1	-18.7	4.4	11.8	20.0	38.4*	57.1*
Nc1cc(Nc2ccc(Br)cc2)nc(N)n1	-66.7	3.0	-20.8	?	-0.4	38.7*
CCOC(=O)c1ccc2nc(C)c(C)nc2c1	-12.2	4.6	4.5	19.4	2.0	11.8
CCc1cccc(NC(=O)c2sc3nc4n(c(=O)c3c2C)CCC4)c1	-122.9	2.0	15.1	95.0*	1.1	14.1
CCc1ccc(N2C(=O)Nc3ccccc3C2(O)C(=O)N2CCN(c3ccccn3)CC2)cc1 (stereo unspecified)	-12.3	-1.4	-9.7	21.0	37.6*	-0.4
Cn1[nH]cc(C=NC(N)=O)c1=O	-0.9	-7.1	-4.6	2.7	0.7	-0.8
CCC(=O)N1CCc2cc(Br)cc(S(=O)(=O)N3CCCCCC3)c21	1.6	0.8	15.0	1.3	-1.3	-1.6
CCn1c2ccccc2c2cc(NC(=O)COC(=O)c3cccc(S(=O)(=O)NC)c3)ccc21	-16.1	-1.5	12.3	16.0	23.7	-1.2
O=C1[C@H]2[C@@H](c3ccc(F)cc3)N3C(=O)N(c4cccc(Br)c4)C(=O)[C@@]3(Cc3ccccc3)[C@H]2C(=O)N1C1CCCCC1	-0.4	·	-8.7	1.7	67.2*	-10.7
CCCCSc1nnc(-c2c[nH]c3ccccc23)n1C	-52.5	·	7.2	43.7	1.1	32.3*
CNc1nc(-c2ccc3c(c2)CCN3C(=O)c2ccccc2C)cs1	-145.1	-1.7	-15.4	148.9*	-9.7	6.1
Cc1ccc(NC(=O)CN(C)C(=O)c2cccc(S(=O)(=O)NCc3cccs3)c2)cc1	-2.5	-1.8	·	1.9	-0.1	-2.4
Cc1ccc(NC(=O)c2cc3ccccc3cc2O)cc1	-74.7	-3.1	11.0	77.6	-3.8	46.4*
O=C(NCCNCc1ccccc1)c1ccco1	10.8	3.0	29.9	-7.0	-0.5	-2.8
Cc1ccccc1/C=C/c1nc2ccccc2c(=O)[nH]1	-43.9	1.7	-19.5	39.8	4.2	38.9*
Cc1cccc(NC(=O)/C=C/c2ccc([N+](=O)[O-])s2)c1	94.6*	14.6	0.4	-94.7	-17.4	·
CCCNC(=O)c1cc(-c2ccc(OC)cc2)on1	-37.9	-1.1	-4.3	41.3	-7.6	·
CCCNC(=O)c1cc(-c2ccc3c(c2)OCO3)on1	-46.6	-4.1	-4.1	52.7	-14.3	33.4*
Cc1nn2c(NCc3ccccn3)cc(C(C)C)nc2c1-c1ccccc1	38.6	-3.8	5.0	-36.5	-3.2	-21.3
Cc1ccccc1NC(=O)c1cc2ccccn2n1	-64.5	0.8	-18.8	62.4	-10.3	59.2*

High-throughput results: PubChem, Broad Institute
